# Measured values taken from PubChem BioAssay AID504329 (Southern Research Specialized Biocontainment Screening …, 2011).
# The whole screen tested about 340,000 compounds, of which about 1,000 (0.29%) were called active. Rule as the data show it: inconclusive = inhibition above about 27% without an active follow-up result; inactive = below that. These entries were drawn from the full list. Results with a measured potency or affinity are listed apart.
# Assay: NS1A inhibition, H1N1 influenza, cell based functional assay (AID 504329)
# Conditions: percent inhibition, at 12.5 µM, active compounds read high
row,Structure (SMILES),inhibition
1,O=C(N/C=N/OCc1ccc(Cl)cc1Cl)NOCc1c(Cl)cccc1Cl,-13.6% (inactive)
2,Cc1ccc(S(=O)(=O)NCC(c2ccc3c(c2)OCO3)N2CCN(c3ccccc3)CC2)cc1 (configuration not stated),-19.9% (inactive)
3,Cc1[nH]c(C)c(S(=O)(=O)NCc2ccccc2Cl)c1C(=O)N1CCCC1,9.96% (inactive)
4,c1csc(C(c2nnnn2C2CCCC2)N2CCOCC2)c1 (configuration not stated),5.59% (inactive)
5,O=C(CCNC(=O)c1ccccc1Cl)Nc1ccccc1N1CCCC1,-8.83% (inactive)
6,O=C(NCCN1CCOCC1)c1noc2c1CCc1ccccc1-2,1.97% (inactive)
7,CCCCCN1C(=O)Cn2c(nc3ccccc3c2=O)C1C (configuration not stated),4.12% (inactive)
8,Cc1noc(/C=C/N(C)C)c1S(=O)(=O)N1CCN(c2ccc(F)cc2)CC1,4.41% (inactive)
9,CN(C)c1ccc(/C=C/c2cc[n+](C)c3ccccc23)cc1,58.9% (inactive)
10,CC[n+]1ccccc1/C=C/c1ccc(N(C)C)cc1,8% (inactive)
11,COC(=O)c1ccc(CNC(=O)c2sccc2-c2ccccc2)cc1,4.96% (inactive)
12,COc1ccc2[nH]c3c(=O)n4c(nc3c2c1)SCC4,-0.07% (inactive)
13,CCCCc1ccc(NS(=O)(=O)c2cccc(C(=O)N3CCNC(=O)C3)c2)cc1,0.4% (inactive)
14,Oc1ccc(Nc2ccnc3cc(Cl)ccc23)cc1,3.37% (inactive)
15,Clc1ccc2c(NNc3ccccc3Cl)ccnc2c1,6.7% (inactive)
16,N/C(=N\N=C\c1ccc2c(c1)OCO2)SC1CC(=O)N(c2ccc(C(=O)O)cc2)C1=O (configuration not stated),1.14% (inactive)
17,Fc1ccc(Nc2nc(N3CCOCC3)c3ccccc3n2)cc1,4.75% (inactive)
18,Cc1ccc(Nc2nc(N3CCOCC3)c3ccccc3n2)cc1,5.53% (inactive)
19,CCCOc1ccc(C(=O)NCCN2CCOCC2)cc1,-8.97% (inactive)
20,O=C1C2C3CCCC3=C3CCCC3C2C(=O)N1c1ccc(F)cc1 (configuration not stated),-3.36% (inactive)
21,CCOc1ccc(NS(=O)(=O)c2ccc(-c3cnc(C4CC4)o3)cc2)cc1,-5.05% (inactive)

row,Structure (SMILES),inhibition
1,CCSc1nnc(CNc2ccc(C)cc2)n1C,-3.37% (inactive)
2,Oc1ccc(/C=N/N(c2ccccc2)c2ccccc2)cc1O,1.06% (inactive)
3,Oc1ccc(/C=N/N(Cc2ccccc2)c2ccccc2)c(O)c1O,19.2% (inactive)
4,COc1ccc(CCC(=O)N(C)CC(=O)Nc2cc(C)ccc2C)cc1,-11.1% (inactive)
5,CC(C)OC(=O)c1cc(NC(=O)C2C3C=CC(O3)C2C(=O)O)cc(C(=O)OC(C)C)c1 (configuration not stated),6.16% (inactive)
6,O=C1[C@H]2[C@@H](C(=O)N1c1cccc3ccccc13)C1(C(=O)c3ccccc3C1=O)N1CCC[C@@H]21,-0.49% (inactive)
7,COc1nc(C)nc(NC(=O)NS(=O)(=O)c2ccccc2Cl)n1,-15.1% (inactive)
8,COc1cc(OC)nc(NC(=O)NS(=O)(=O)c2ccccc2Cl)n1,-10.9% (inactive)
9,C/C(=N/NC(=O)c1ccccn1)c1ccc(O)cc1,-1.61% (inactive)
10,C/C(=N\NC(=O)c1ccccc1OCc1ccc(F)cc1)c1ccccn1,-7.95% (inactive)
11,CCc1ccc(/C(C)=N/NC(=O)c2ccccn2)cc1,-11.6% (inactive)
12,C/C(=N\NC(=O)c1cccc2ccccc12)c1cccs1,-0.84% (inactive)
13,C/C(=N\NC(=O)c1cccc(Br)c1)c1cccnc1,0.75% (inactive)
14,C/C(=N\NC(=O)c1cccc2ccccc12)c1cccnc1,-8.98% (inactive)
15,O=C(NCCNC(=O)c1ccccc1F)c1ccccn1,-7.82% (inactive)
16,C/C(=N\NC(=O)c1ccccc1)c1cccc(Br)c1,3.22% (inactive)
17,COc1cccc2cc(CC(=O)c3ccccc3)c(=O)oc12,-8.03% (inactive)
18,COc1ccc(-c2oc(=O)c3cc(OC)c(OC)cc3c2C#CCCCO)cc1,6.01% (inactive)
19,COc1ccc(CCNC(=O)CCCCCN2C(=O)c3ccccc3C2=O)cc1OC,-8.38% (inactive)
20,Cc1cc(OCC(=O)NCc2ccncc2)c2c3c(c(=O)oc2c1)CCCC3,-0.56% (inactive)
21,NC(=O)C1CCCc2c1n(Cc1ccccc1)c1ccccc21 (configuration not stated),1.35% (inactive)

row,Structure (SMILES),inhibition
1,CN(c1ccc(OCC(=O)OCC(=O)Nc2ccc(OC(F)F)cc2)cc1)S(=O)(=O)c1cccs1,-3.07% (inactive)
2,Cn1c(C(=O)NCCCN2CCN(c3ccccc3F)CC2)cc2c(=O)n(C)c3ccccc3c21,2.56% (inactive)
3,C/C(=N/NC(=O)c1ccccn1)c1c[nH]c2ccccc12,9.32% (inactive)
4,C/C(=N/NC(=O)c1ccncc1)c1c[nH]c2ccccc12,3.5% (inactive)
5,C/C(=N\Nc1ncc(Cl)cc1Cl)c1ccc(C#N)cc1,-7.31% (inactive)
6,C/C(=N\Nc1ccc(Cl)cc1)c1ccccn1,-19.3% (inactive)
7,Cc1sc2ncnc(N/N=C/c3ccccc3O)c2c1C,12.5% (inactive)
8,O=C(N/N=C(\c1ccccc1)c1ccccn1)c1ccccc1Cl,7.83% (inactive)
9,C/C(=N/NC(=O)c1ccccn1)c1ccncc1,19.9% (inactive)
10,Cc1sc2ncnc(Nc3ccccc3)c2c1C,1.18% (inactive)
11,Nc1cc(N)nc(SCC(=O)NCc2ccco2)n1,0.81% (inactive)
12,CN(C(=O)Oc1ccc([N+](=O)[O-])cc1)c1ccccc1,5.58% (inactive)
13,COCCn1c(=O)[nH]c2cc(C(=O)N3CCN(c4cccc(C(F)(F)F)c4)CC3)ccc2c1=O,4.36% (inactive)
14,O=C1NC2NC(=O)N(C(Cc3ccccc3)C(=O)O)C2N1 (configuration not stated),7.19% (inactive)
15,C/C(=N\Nc1ccc(Cl)c(C(=O)O)c1)c1ccccn1,-11.6% (inactive)
16,O=C(COC(=O)c1ccccn1)c1ccc(Br)cc1,13.3% (inactive)
17,COc1ccc(C(=O)COC(=O)c2ccccn2)cc1OC,2.06% (inactive)
18,Clc1ccccc1N=Nc1ccccn1,2.66% (inactive)
19,O=C1CC(=C(c2ccccc2)c2ccccc2)C(=O)N1CCCCN1CCN(c2ccccc2)CC1,0.53% (inactive)
20,COc1cc(/C=C/C(=O)Nc2cccc(S(=O)(=O)N3CCOCC3)c2)ccc1OCC#N,-0.73% (inactive)
